Consider 40 molecules from PubChem BioAssay (Tox21).

Structures are written as SMILES. Records with an inconclusive call do not appear. Entries that show only a call come without a potency. The source made the active and inactive calls. Calls follow the shape of the full dose curve.

Sequence of Acetylcholinesterase (Homo sapiens) (P22303 whole entry, looked up): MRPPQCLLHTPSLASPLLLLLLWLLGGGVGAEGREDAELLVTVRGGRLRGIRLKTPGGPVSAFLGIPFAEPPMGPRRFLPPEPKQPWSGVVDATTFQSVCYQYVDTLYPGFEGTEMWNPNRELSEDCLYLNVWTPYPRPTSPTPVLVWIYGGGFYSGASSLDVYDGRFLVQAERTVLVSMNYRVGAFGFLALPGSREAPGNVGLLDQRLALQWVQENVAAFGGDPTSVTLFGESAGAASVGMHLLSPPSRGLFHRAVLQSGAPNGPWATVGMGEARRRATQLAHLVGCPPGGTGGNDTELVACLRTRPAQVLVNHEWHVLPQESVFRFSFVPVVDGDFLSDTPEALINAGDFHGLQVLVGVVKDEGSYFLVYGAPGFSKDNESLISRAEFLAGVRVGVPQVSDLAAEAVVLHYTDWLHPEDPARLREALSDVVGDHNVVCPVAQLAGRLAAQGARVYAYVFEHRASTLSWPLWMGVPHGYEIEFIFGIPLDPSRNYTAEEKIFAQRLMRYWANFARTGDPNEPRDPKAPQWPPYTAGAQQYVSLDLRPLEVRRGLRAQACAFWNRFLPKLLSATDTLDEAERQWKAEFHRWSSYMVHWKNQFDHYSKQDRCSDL

The first assay addresses Acetylcholinesterase (Homo sapiens) (UniProt P22303). The experiment in a line: Acetylcholinesterase (AChE) small molecule antagonists: fluorescence cell-based qHTS assay (AID 1347398). Also: nearly all actives have a fitted effect of over 50% in size. The conditions noted are these: SH-SY5Y cells; Potency: AChE activity; outcome: AChE activity; series mostly up to 115 µM. In short, it runs like this:
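Human SH-SY5Y cells were plated overnight at 37 C, exposed to compound for 30 min at 37 C, 5% CO2, then given acetylthiocholine plus Thiolite Green for 40 min at room temperature; thiocholine fluorescence (Ex/Em 490/520 nm) reports endogenous AChE activity.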
In general terms: In qHTS, concentration-response curves come from the screen itself.
`Cc1c(C)c2c(c(C)c1OC(=O)CCC(=O)O)CC[C@@](C)(CCC[C@H](C)CCC[C@H](C)CCCC(C)C)O2`: the Potency result is “inactive”.
On the same count and under the same terms, next, `C=CC(C)(CCC=C(C)C)OC(=O)CC` (stereo not given): “inactive”.
For the molecule `CC(=O)OC1C2(C)CCC(C2)C1(C)C` (stereo not given), the Potency result was “inactive”.
On the same count and under the same terms, then `Brc1cc(Br)c(Oc2cc(Br)c(Br)cc2Br)cc1Br`, with “inactive”; and `CCCCCCCC/C=C\CCCCCCCCO`, with “inactive”.
The same measure, in the same setting: next, `CCCCCCCCCCCCCCCC/C=C/C1CC(=O)OC1=O` (stereo not given): “inactive”; `C=C1CC[C@H]2C[C@@H]1C2(C)C`: “inactive”.
Same read-out and setting: then `CN(C)c1ccc(SC#N)cc1`, with “inactive”; and `CCCCCCOC(=O)C(C)CC` (stereo not given), with “inactive”.
With `C=CC(OCC)OCC`, the Potency result was “inactive”.
Still for that read-out and setting: then `Cc1cc2c(cc1CC(=O)c1sccc1S(=O)(=O)Nc1onc(C)c1Cl)OCO2`, with “inactive”; and `CC(C)=CCCC(C)CCOC(=O)C(C)C` (stereo not given), with “inactive”.
Still for that read-out and setting: next, `C=CCOCC(O)CS(=O)(=O)O` (stereo not given): “inactive”.
On the same count and under the same terms, then `CCCCOCCCC`, with “inactive”; and `NC(=O)c1ccncc1`, with “inactive”.
In the case of `CCCCCCCCCCCC(=O)[O][Sn]([CH2]CCC)([CH2]CCC)[O]C(=O)CCCCCCCCCCC`, the Potency entry was “inactive”.
The same measure, in the same setting: next, `O=C(/C=C/c1ccccc1)OCCc1ccccc1`: “inactive”.
Still for that read-out and setting: then `Nc1ccn([C@@H]2O[C@H](CO)[C@@H](O)C2(F)F)c(=O)n1`, with “inactive”.
On the same count and under the same terms, next, `FC1(F)C(F)(F)C(F)(F)C2(F)C(F)(F)C(F)(F)C(F)(F)C(F)(F)C2(F)C1(F)F` (stereo not given): “inactive”.
In the case of `CCC(CO)(CO)COCC(CC)(CO)CO`, the Potency entry was “inactive”.
Still for that read-out and setting: then `Cc1ccc(CO)cc1`, with “inactive”; and `CCCC=O`, with “inactive”; and `CCCC(=O)C(=O)O`, with “inactive”.
For `ClC(Cl)(Br)Br`, the Potency result was “inactive”.
Same read-out and setting: then `CCCCCCCCCCCCN1CCOCC1`, with “inactive”; and `CN(C)c1ccc(N=Nc2ccccc2C(=O)O)cc1`, with “inactive”.
As to `CCC(=O)CC`, the Potency result was “inactive”.
Still for that read-out and setting: then `COc1ccccc1OCC(O)CN1CCN(CC(=O)Nc2c(C)cccc2C)CC1` (stereo not given), with “inactive”; and `COc1ccccc1N1CCN(CCCNc2cc(=O)n(C)c(=O)n2C)CC1`, with “inactive”.
The same measure, in the same setting: then `CC(=O)NC(=O)c1ccccc1O`, with “inactive”; and `Oc1ccc2c(c1)Cc1ccccc1-2`, with “inactive”.
Same read-out and setting: next, `CCC/C=C/CO`: “inactive”; `Cc1nc(-c2ccc(Cl)cc2)oc1COC(C)(C)C(=O)O`: “inactive”.
Consider `CCCCC/C=C/CC1CC(=O)OC1=O` (stereo not given), for which the Potency result was “inactive”.
The same measure, in the same setting: next, `OCCCS`: “inactive”; `C=C1CCC2CC1C2(C)C` (stereo not given): “inactive”.
On the same count and under the same terms, next, `Nc1cc(C(=O)O)ccc1Cl`: “inactive”; `CC(C)(C)c1cc(CO)cc(C(C)(C)C)c1O`: “inactive”; `C=C(C)C(=O)OCC`: “inactive”.
On the same count and under the same terms, next, `C=C(C)CS(=O)(=O)O`: “inactive”.

The next assay shares this target. The experiment in a line: Acetylcholinesterase (AChE) small molecule antagonists: enzyme-based qHTS assay with human liver microsomes (AID 1347399). Also: nearly all actives have a fitted effect of over 60% in size. The conditions noted are these: Potency: qHTS inhibition; outcome: qHTS inhibition; series mostly up to 115 µM. An outline of the steps: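 Recombinant human AChE (50 mU/mL in the enzyme mix) and human liver microsomes (0.25 mg/mL final) were preincubated with compound and NADPH (0.25 mg/mL final) for 30 min at 37 C. Acetylthiocholine/DTNB was then added; thiocholine was read colorimetrically after 10 min at room temperature.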
As to `Cc1c(C)c2c(c(C)c1OC(=O)CCC(=O)O)CC[C@@](C)(CCC[C@H](C)CCC[C@H](C)CCCC(C)C)O2`, the Potency result was “inactive”.
On the same count and under the same terms, next, `C=CC(C)(CCC=C(C)C)OC(=O)CC` (stereo not given): “inactive”.
The same measure, in the same setting: then `CC(=O)OC1C2(C)CCC(C2)C1(C)C` (stereo not given), with “inactive”; and `Brc1cc(Br)c(Oc2cc(Br)c(Br)cc2Br)cc1Br`, with “inactive”; and `CCCCCCCC/C=C\CCCCCCCCO`, with “inactive”.
On the same count and under the same terms, then `CCCCCCCCCCCCCCCC/C=C/C1CC(=O)OC1=O` (stereo not given), with “inactive”; and `C=C1CC[C@H]2C[C@@H]1C2(C)C`, with “inactive”; and `CN(C)c1ccc(SC#N)cc1`, with “inactive”.
For the molecule `CCCCCCOC(=O)C(C)CC` (stereo not given), the Potency result was “inactive”.
As for `C=CC(OCC)OCC`, the Potency entry is “inactive”.
Still for that read-out and setting: next, `Cc1cc2c(cc1CC(=O)c1sccc1S(=O)(=O)Nc1onc(C)c1Cl)OCO2`: “inactive”.
On the same count and under the same terms, then `CC(C)=CCCC(C)CCOC(=O)C(C)C` (stereo not given), with “inactive”.
As to `C=CCOCC(O)CS(=O)(=O)O` (stereo not given), the Potency entry is “inactive”.
Same read-out and setting: then `CCCCOCCCC`, with “inactive”.
Same read-out and setting: then `NC(=O)c1ccncc1`, with “inactive”; and `CCCCCCCCCCCC(=O)[O][Sn]([CH2]CCC)([CH2]CCC)[O]C(=O)CCCCCCCCCCC`, with “inactive”.
Same read-out and setting: then `O=C(/C=C/c1ccccc1)OCCc1ccccc1`, with “inactive”; and `Nc1ccn([C@@H]2O[C@H](CO)[C@@H](O)C2(F)F)c(=O)n1`, with “inactive”; and `FC1(F)C(F)(F)C(F)(F)C2(F)C(F)(F)C(F)(F)C(F)(F)C(F)(F)C2(F)C1(F)F` (stereo not given), with “inactive”.
For the molecule `CCC(CO)(CO)COCC(CC)(CO)CO`, the Potency entry is “inactive”.
Same read-out and setting: then `Cc1ccc(CO)cc1`, with “inactive”.
The same measure, in the same setting: then `CCCC=O`, with “inactive”; and `CCCC(=O)C(=O)O`, with “inactive”.
The same measure, in the same setting: next, `ClC(Cl)(Br)Br`: “inactive”.
On to `CCCCCCCCCCCCN1CCOCC1`, for which the Potency result was “inactive”.
The same measure, in the same setting: next, `CN(C)c1ccc(N=Nc2ccccc2C(=O)O)cc1`: “inactive”; `CCC(=O)CC`: “inactive”.
The same measure, in the same setting: then `COc1ccccc1OCC(O)CN1CCN(CC(=O)Nc2c(C)cccc2C)CC1` (stereo not given), with “inactive”; and `COc1ccccc1N1CCN(CCCNc2cc(=O)n(C)c(=O)n2C)CC1`, with “inactive”; and `CC(=O)NC(=O)c1ccccc1O`, with “inactive”.
Still for that read-out and setting: then `Oc1ccc2c(c1)Cc1ccccc1-2`, with “inactive”; and `CCC/C=C/CO`, with “inactive”; and `Cc1nc(-c2ccc(Cl)cc2)oc1COC(C)(C)C(=O)O`, with “inactive”.
As to `CCCCC/C=C/CC1CC(=O)OC1=O` (stereo not given), the Potency result was “inactive”.
On the same count and under the same terms, then `OCCCS`, with “inactive”; and `C=C1CCC2CC1C2(C)C` (stereo not given), with “inactive”; and `Nc1cc(C(=O)O)ccc1Cl`, with “inactive”.
On to `CC(C)(C)c1cc(CO)cc(C(C)(C)C)c1O`, for which the Potency result was “inactive”.
For the molecule `C=C(C)C(=O)OCC`, the Potency entry was “inactive”.
On the same count and under the same terms, then `C=C(C)CS(=O)(=O)O`, with “inactive”.
